Experimental findings from ChEMBL document CHEMBL4513216, “Probing the Open Global Health Chemical Diversity Library for Multistage-Active Starting Points for Next-Generation Antimalarials” (ACS Infect Dis, 2020) are described below.

The structures appear in SMILES notation. The whole screen tested about 69,000 compounds, of which about 8,600 (12%) showed an effect of 50% or more. The sample as a whole holds a higher share of strong results than the screen did.

This experiment has as its system Plasmodium berghei. Nature of the experiment: Screen against P. berghei liver stage (PbLuc), transformed with Luciferase, at 10uM. Format: functional, HepG2. To be noted: tested at 10 uM.
With `Cn1c(=O)[nH]c(=O)c2c1nc1n2CC(c2ccc(Br)cc2)O1` (stereo not given), the INHIBITION worked out at 1.985%.

For `NCC(=O)N1CCCC(c2ccnc(Nc3cnccn3)n2)C1` (stereo not given), the INHIBITION worked out at 18.9%.

For the compound `Cn1c(=O)oc2cc(Nc3ncc(C#N)cc3Cl)ccc21`, the INHIBITION worked out at 58.9%.

Regarding `CCc1ncc(CN2CCN(c3cc(NC4CC4)nc(N)n3)CC2)cn1`, the INHIBITION is listed as -55%.

As to `O=C([C@H]1CCCO1)N1CCC2(CC1)Cc1ccccc1CNC2=O`, the INHIBITION is 7.7%.

Consider `CCCc1nnc(N2CC[C@@](O)(C3CCOCC3)[C@H](C)C2)s1`, for which the INHIBITION is listed as 60.3%.

In the case of `CC(C)n1nc2c(cc1=O)CN(CC(=O)N(C)c1nccs1)CC2`, the INHIBITION is given as 17.1%.

Consider `CN1CCCc2cc(-c3cncn3CCNC3CCS(=O)(=O)C3)ccc21` (stereo not given), for which the INHIBITION is 32.3%.

As for `O=C(CCN1CCC(c2cc3ccccc3[nH]2)CC1)N1CCOCC1`, the INHIBITION is recorded as 39.7%.

As to `O=C(CNC(=O)N1CCc2c([nH]c3ccc(Cl)cc23)C1)NCCCO`, the INHIBITION was 4.25%.

As to `O=C(CCCN1CCCCC1)N[C@H](C(=O)O)c1cccc(F)c1F`, the INHIBITION is 34.5%.

Consider `Cc1cc(S(=O)(=O)N2CCCc3cc(F)c(F)cc32)sc1C(=O)O`, for which the INHIBITION came to 33.7%.

As to `CC(C)N(Cc1ccc(C#N)cc1)C(=O)NCCNc1ncccn1`, the INHIBITION is on record as 55.1%.

Consider `Cc1cccc(CO[C@H]2CO[C@@]3(CCN(S(=O)(=O)N(C)C)C3)C2)n1`, for which the INHIBITION worked out at 55.5%.

As to `CSc1ccccc1NC(=O)N1C[C@@H](N(C)C)[C@H](c2ccc(C)cc2)C1`, the INHIBITION is given as -5.38%.

As for `O=C(CC1CCCC1)N1C[C@H](OCc2ccncc2)[C@H]2OCCC[C@H]21`, the INHIBITION worked out at -32%.

For `Cc1ccc(CN2C[C@H]3CN(Cc4ccccc4Cl)CCN3C2=O)cc1`, the INHIBITION amounted to -45.5%.

Turning to `Cn1cccc1C(=O)N1C[C@H]2CN(Cc3cccs3)C[C@H]2C1`, the INHIBITION was 14.9%.

Consider `CN1CCC(N(CCc2ccccc2)C(=O)c2cc[nH]c2)CC1`, for which the INHIBITION worked out at 32.8%.

In the case of `CN(C)C1CCN(C(=O)c2n[nH]c3c2CCN(CC2CCC2)C3)CC1`, the INHIBITION turned out to be -39%.

On to `CN(Cc1ccsc1)C(=O)c1cccc(S(=O)(=O)NCC2CCCO2)c1` (stereo not given), for which the INHIBITION is 23.4%.

Turning to `COc1cccc(-c2n[nH]cc2CNC2CCN(C(C)C)CC2)c1`, the INHIBITION was -59.5%.

For the compound `COc1cc2ccccc2cc1C(=O)N1CCCC(c2nncn2C)C1` (stereo not given), the INHIBITION stood at -8.11%.

As to `NC(=O)CCN(CC(=O)NCc1cccs1)c1ccc(F)cc1`, the INHIBITION worked out at 47.3%.

Turning to `Cc1cnc(C)c(-c2cc(O)c3c(c2)CN(c2ncccn2)CCO3)n1`, the INHIBITION is 53%.

For the compound `O=S1(=O)COCCN1Cc1ccc(F)c(F)c1`, the INHIBITION is reported as 29.9%.

As to `COc1ccc(CN2CCOC3(CCCN(C(C)=O)C3)C2)cc1` (stereo not given), the INHIBITION was 7.31%.

Take `CCc1nc(NC2CCN(CC(=O)NC3CC3)CC2)c2cnn(C)c2n1`: the INHIBITION is 21.8%.

On to `O=C(O)C1(Cc2cccc(Cl)c2)CCCN(c2ncnc3[nH]ccc23)C1` (stereo not given), for which the INHIBITION is recorded as -37.9%.

In the case of `CSc1nccc(N2CCC3(CCCN(CC4CC4)C3)C2)n1` (stereo not given), the INHIBITION is -21.9%.

Turning to `Cn1c(C2CC2)nc2c1CCN(Cc1nc(Cc3ccccc3)no1)C2`, the INHIBITION is 34.7%.

As to `c1cnc(N2CCO[C@H]3CN(CC4CCOC4)C[C@H]32)cn1` (stereo not given in full), the INHIBITION amounted to 44.8%.

`CC(C)CCN1CCN(C(=O)c2c[nH]nn2)CC1`: the INHIBITION was found to be -0.275%.

As to `COc1ccc(C(=O)NCc2ccco2)nn1`, the INHIBITION is given as 9.4%.

Turning to `COc1ccc(OC2CCN(c3ccncc3)CC2)cc1`, the INHIBITION worked out at 55.1%.

On to `COCC(O)CN1CCC(=O)N(Cc2ccco2)Cc2ccccc21` (stereo not given), for which the INHIBITION was found to be 24.5%.

For the compound `CCCS(=O)(=O)N1C[C@@H](c2nc(C)no2)C[C@H]2OCC[C@H]21`, the INHIBITION amounted to 33%.

As for `FC(F)(F)c1ccnc(N2CCCN(Cc3ccccn3)CC2)n1`, the INHIBITION is -1.7%.

Regarding `NC(=O)c1cccc(OCC(=O)N2CCCC(n3cccn3)C2)c1` (stereo not given), the INHIBITION came to 57.5%.

Take `CN1CCN(C2CCN(CCOc3ccc(F)cc3)CC2)C1=O`: the INHIBITION is listed as 25.6%.

`CCCc1cc(CN(C)C2CC(C)(C)NC(C)(C)C2)n[nH]1`: the INHIBITION is listed as 11.6%.

`O=C(c1cccc(CNS(=O)(=O)c2ccc(F)cc2)c1)N1CCCC1`: the INHIBITION is 15.6%.

As for `CCCC(NC(=O)NCc1cccc(N(C)C)n1)c1ccccn1` (stereo not given), the INHIBITION is on record as 58.5%.

For the compound `CCc1ccc(C(=O)Nc2ccc3c(c2)N(C)CCN(C)C3)o1`, the INHIBITION turned out to be 66.9%.

On to `O=C1[C@H]2CN(C3CCOC3)C[C@H]2CN1c1ccccc1` (stereo not given in full), for which the INHIBITION stood at 10.5%.

Regarding `Cc1nn(C)c(C)c1CC(=O)NCc1ccnc(OC2CCCC2)c1`, the INHIBITION is given as 25.3%.

`CS(=O)(=O)CCOCCNc1ccc(C(F)(F)F)cc1C#N`: the INHIBITION came to -13.4%.

On to `N#Cc1ccc(NC2CCN(CC(F)F)CC2)c(F)c1`, for which the INHIBITION is 8.53%.

Take `Cc1ccc(C2CCCCCN2CCNS(C)(=O)=O)o1` (stereo not given): the INHIBITION is listed as 39.4%.

In the case of `Cc1c[nH]nc1C1CCCCN1C(=O)CC1(O)CCCCC1` (stereo not given), the INHIBITION is on record as 24.8%.
